Source: PubChem BioAssay (NCATS)
Results filed as inconclusive are left out. Calls of active or inactive are those of the source. Unless noted, the call rests on the fitted dose curve; in most records, active means well fitted curve in the direction sought with a large enough effect; inconclusive means small, poorly fitted or top-dose-only effect, or another doubt; inactive means no such curve, though single readings can be large; an effect the other way counts as inactive or inconclusive.

What was measured:
[1] = Cell Viability - NIH 3T3 (AID 541); settings: NIH 3T3 cell viability, qHTS; activity change, negative = cytotoxicity: at 92.2 µM (top of the series);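 further: cells exposed to compound for 40 hours; plate controls were DMSO alone for no effect and tamoxifen positive control for full effect; nearly all actives have a fitted effect of over 25% in size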
Procedure, shortened: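 AC50 values reflect concentration-dependent loss of intracellular ATP in NIH 3T3 cells after 40 hr treatment in complete culture medium, quantified by luciferase-based luminescence.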

[2] = Cell Viability - SH-SY5Y (AID 544); settings: SH-SY5Y neuroblastoma cell viability; viability change, negative = cytotoxic: at 92.2 µM (top of the series);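 further: cells exposed to compound for 40 hours; 0% = DMSO alone and -100% = 100 µM tamoxifen; nearly all actives have a fitted effect of over 55% in size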
Procedure, shortened: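 Cytotoxicity is scored as a concentration-dependent fall in intracellular ATP in human SH-SY5Y cells treated 40 hr in complete culture medium. Potency is expressed as AC50 from a Hill equation fit.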

[3] = Cell Viability - LYMP2-001 (AID 921);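 further: 0% = DMSO only and full inhibition = tetraoctylammonium bromide control wells; nearly all actives have a fitted effect of over 70% in size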
Procedure, shortened: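 Human lymphoblastoid cells (Coriell), 2500 per well, were preincubated 5 hr at 37 C, then exposed to compounds in complete medium for 24 hr at 37 C. Cellular ATP was read by CellTiter-Glo luminescence; AC50 from Hill fits of concentration-response data.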

[4] = MultiTox-Fluor Cytotoxicity Assay - LYMP1-001 - Dead Cells (AID 946);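 further: cells exposed to compound for 16 h; 0% = DMSO and 100% = tetraoctylammonium bromide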
Procedure, shortened: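 LYMP1-001 lymphoblastoid cells (2500/well) treated 16 h at 37 C. Dead-cell protease cleavage of bis-AAF-R110 read at Ex/Em 485/520. Normalized to DMSO and 15 uM tetraoctylammonium bromide; AC50 from Hill fits.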

[5] = Cell Viability - LYMP1-003 - Assay at 40 hr (AID 964); further: on the % scale 0 is the no-effect control and ±100 the full control effect; nearly all actives have a fitted effect of over 60% in size
Procedure, shortened: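 This qHTS cytotoxicity screen treats human lymphoblastoid cells (LYMP1-003) with compounds for 40 hr and quantifies cellular ATP via luciferase luminescence.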

[6] = Cell Viability - LYMP2-011 (AID 969);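 further: 0% = DMSO only and full inhibition = 92 µM tetraoctylammonium bromide; nearly all actives have a fitted effect of over 60% in size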
Procedure, shortened: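 Acute toxicity is scored as a concentration-dependent drop in intracellular ATP of a human lymphoblastoid line after 24 hr treatment. Values are AC50s modeled with the Hill equation.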

[7] = Cell Viability - LYMP2-019 (AID 973);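 further: 0% = DMSO alone and full effect = 92 µM tetraoctylammonium bromide; nearly all actives have a fitted effect of over 55% in size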
Procedure, shortened: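 Cells plated at 2500/well and allowed 5 hr at 37 C before compound addition. After 24 hr incubation, CellTiter-Glo reagent was added, plates sat 30 min at room temperature, and luminescence was recorded.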

[8] = Cell Viability - LYMP2-023 (AID 975);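 further: cellular ATP measured by luciferase luminescence as viability proxy; plate controls were DMSO only for no effect and 92 µM tetraoctylammonium bromide control for full effect; nearly all actives have a fitted effect of over 55% in size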
Procedure, shortened: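 Concentration-dependent drop in intracellular ATP measures acute cytotoxicity in a human lymphoblastoid line treated for 24 hours in complete culture medium. AC50 values are taken from Hill-equation fits of qHTS data.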

[9] = Cell Viability - LYMP2-002 (AID 977);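 further: plate controls were DMSO only for no effect and 92 µM tetraoctylammonium bromide for full effect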
Procedure, shortened: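 Luminescent ATP readout (CellTiter-Glo, 30 min room temperature) after 24 h compound exposure at 37 C of a human lymphoblastoid line, 2500 cells/well. AC50 values derived by standard Hill fitting of qHTS concentration-response data.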

[10] = Cell Viability - LYMP2-007 (AID 979);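 further: cells exposed to compound for 24 h before reading; 0% = DMSO only and the negative end = 92 µM tetraoctylammonium bromide; nearly all actives have a fitted effect of over 60% in size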
Procedure, shortened: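 Acute toxicity is scored as a concentration-dependent fall in intracellular ATP in human lymphoblastoid cells treated 24 hr at 37 C, measured by luciferase luminescence; Hill-equation modelling yields AC50.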

[11] = Cell Viability - LYMP2-010 (AID 981); further: on the % scale 0 is the no-effect control and ±100 the full control effect; nearly all actives have a fitted effect of over 55% in size
Procedure, shortened: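 Acute toxicity is scored as a concentration-dependent loss of cellular ATP in human lymphoblastoid cells after 24 hr compound exposure in complete medium. Tetraoctylammonium bromide is the positive control.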

[12] = Cell Viability - LYMP2-014 (AID 983);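 further: plate controls were DMSO only for no effect and 92 µM tetraoctylammonium bromide for full effect; nearly all actives have a fitted effect of over 50% in size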
Procedure, shortened: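 Decrease in intracellular ATP after 24 hr treatment at 37 C, measured by luciferase luminescence, indicated cytotoxicity. Concentration-response data were fitted with the standard Hill equation to give AC50.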

[13] = Cell Viability - LYMP2-018 (AID 985);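 further: compound exposure lasted 24 hr at 37 °C; plate controls were DMSO only for no effect and tetraoctylammonium bromide at 92 µM for full effect; nearly all actives have a fitted effect of over 50% in size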
Procedure, shortened: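 Acute cytotoxicity is scored as a concentration-dependent drop in intracellular ATP after 24 hr exposure of the lymphoblastoid line in complete culture medium, measured by luciferase luminescence. Potency is expressed as AC50 from Hill modelling.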

[14] = Cell Viability - LYMP2-020 (AID 986)
Procedure, shortened: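 Acute cytotoxicity in a human lymphoblastoid line is scored as a concentration-dependent fall in cellular ATP after 24 hr at 37 C in complete medium. The positive control is tetraoctylammonium bromide, and potency is given as Hill-fit AC50.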

[15] = Cell Viability - LYMP2-022 (AID 987)
Procedure, shortened: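 Acute toxicity in a human lymphoblastoid line is scored as decreased intracellular ATP after 24 hr compound treatment at 37 C. ATP is measured by CellTiter-Glo luminescence; curves are fitted with the Hill equation to give AC50.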

[16] = Cell Viability - LYMP2-026 (AID 989); further: on the % scale 0 is the no-effect control and ±100 the full control effect; nearly all actives have a fitted effect of over 50% in size
Procedure, shortened: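 Concentration-dependent loss of intracellular ATP in human lymphoblastoid cells after 24 hr at 37 C, quantified by luciferase luminescence. AC50 derived from standard Hill equation.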

[17] = molecular target: Retinoic acid receptor RXR-alpha (Homo sapiens) (UniProt P19793); test: qHTS assay for small molecule agonists of retinoid X receptor alpha signaling (AID 588544; calls by dose curve;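 further: 0% = DMSO basal wells and 100% = reference agonist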)
[18] = Cell Viability - LYMP2-015 (AID 971)
Procedure, shortened: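 Acute toxicity was scored as a concentration-dependent drop in intracellular ATP in lymphoblastoid cells after 24 hr compound exposure in complete medium. Detection used CellTiter-Glo luciferase luminescence.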

[19] = molecular target: Voltage-gated inwardly rectifying potassium channel KCNH2 (Homo sapiens) (UniProt Q12809); test: qHTS Assay for Small Molecule Inhibitors of the Human hERG Channel Activity (AID 588834);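 further: lower thallium flux fluorescence means stronger hERG block; nearly all actives have a fitted effect of over 50% in size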; further: potency means the concentration at half of the fitted maximal effect
Procedure, shortened: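 U2OS cells transduced with hERG via BacMam (MOI ~100), plated 2000/well, loaded with FluxOR thallium dye, compound ~10 min, then stimulation buffer; fluorescence decrease read kinetically; AC50 from Hill fits.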

[20] = Cell Viability - LYMP2-006 (AID 978); further: on the % scale 0 is the no-effect control and ±100 the full control effect; nearly all actives have a fitted effect of over 60% in size
Procedure, shortened: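 Human lymphoblastoid cells, 2500 per well, were preincubated 5 hr at 37 C, then exposed to compounds for 24 hr at 37 C in complete medium. Viability was read as intracellular ATP by CellTiter-Glo luminescence; AC50 from Hill-equation fits of qHTS concentration-response data.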

Chain of Voltage-gated inwardly rectifying potassium channel KCNH2 (Homo sapiens) (Q12809 whole entry, looked up): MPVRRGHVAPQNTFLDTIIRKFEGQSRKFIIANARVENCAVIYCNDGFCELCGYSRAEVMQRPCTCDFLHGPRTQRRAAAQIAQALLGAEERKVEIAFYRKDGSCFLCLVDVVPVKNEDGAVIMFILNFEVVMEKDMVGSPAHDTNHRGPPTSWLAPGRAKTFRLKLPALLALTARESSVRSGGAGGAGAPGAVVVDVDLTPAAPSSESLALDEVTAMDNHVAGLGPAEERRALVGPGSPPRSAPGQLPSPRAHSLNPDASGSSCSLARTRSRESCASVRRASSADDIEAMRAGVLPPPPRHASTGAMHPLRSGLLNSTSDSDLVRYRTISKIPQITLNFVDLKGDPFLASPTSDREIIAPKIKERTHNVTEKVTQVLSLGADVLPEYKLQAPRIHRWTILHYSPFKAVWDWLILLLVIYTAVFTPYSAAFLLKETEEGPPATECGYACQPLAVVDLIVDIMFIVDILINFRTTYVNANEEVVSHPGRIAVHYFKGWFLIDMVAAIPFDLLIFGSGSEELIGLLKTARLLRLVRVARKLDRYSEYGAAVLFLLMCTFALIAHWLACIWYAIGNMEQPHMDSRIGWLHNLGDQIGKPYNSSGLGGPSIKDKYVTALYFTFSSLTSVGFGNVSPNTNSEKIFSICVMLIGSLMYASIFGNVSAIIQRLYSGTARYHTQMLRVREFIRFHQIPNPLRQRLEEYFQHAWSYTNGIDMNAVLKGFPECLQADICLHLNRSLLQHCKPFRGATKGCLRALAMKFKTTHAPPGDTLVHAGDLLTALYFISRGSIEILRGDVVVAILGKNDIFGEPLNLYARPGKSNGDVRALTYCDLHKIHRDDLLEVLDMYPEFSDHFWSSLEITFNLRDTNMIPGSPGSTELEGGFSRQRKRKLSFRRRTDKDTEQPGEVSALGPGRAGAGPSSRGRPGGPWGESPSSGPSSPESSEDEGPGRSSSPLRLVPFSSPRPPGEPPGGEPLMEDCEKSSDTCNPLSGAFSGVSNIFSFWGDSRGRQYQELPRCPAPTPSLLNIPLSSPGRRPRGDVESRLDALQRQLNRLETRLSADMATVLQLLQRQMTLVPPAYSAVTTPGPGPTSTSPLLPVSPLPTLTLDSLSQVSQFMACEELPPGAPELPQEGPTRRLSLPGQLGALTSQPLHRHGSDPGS
Chain of Retinoic acid receptor RXR-alpha (Homo sapiens) (P19793 whole entry, looked up): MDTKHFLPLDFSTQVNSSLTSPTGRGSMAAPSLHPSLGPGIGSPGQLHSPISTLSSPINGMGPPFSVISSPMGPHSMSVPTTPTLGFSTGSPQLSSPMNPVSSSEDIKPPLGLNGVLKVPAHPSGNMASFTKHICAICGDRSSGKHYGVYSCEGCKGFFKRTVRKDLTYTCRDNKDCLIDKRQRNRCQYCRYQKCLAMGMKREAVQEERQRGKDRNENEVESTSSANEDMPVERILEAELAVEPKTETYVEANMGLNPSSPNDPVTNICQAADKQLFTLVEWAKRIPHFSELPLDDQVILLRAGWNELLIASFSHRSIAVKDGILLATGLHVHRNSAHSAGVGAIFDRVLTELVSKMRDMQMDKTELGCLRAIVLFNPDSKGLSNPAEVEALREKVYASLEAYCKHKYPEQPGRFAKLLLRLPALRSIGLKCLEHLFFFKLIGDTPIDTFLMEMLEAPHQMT

Clc1ccc(C(Cl)(Cl)Cl)c(Cl)c1
inactive: Potency [1] | Potency [2] | Potency [3] | outcome [4] | Potency [5] | Potency [6] | Potency [7] | Potency [8] | Potency [9] | Potency [10] | Potency [11] | Potency [12] | Potency [13] | Potency [14] | Potency [15] | Potency [16] | outcome [17]

[O-][Cl+]O
inactive: Potency [1] | Potency [2] | Potency [3] | outcome [4] | Potency [5] | Potency [6] | Potency [18] | Potency [7] | Potency [8] | Potency [9] | Potency [10] | Potency [11] | Potency [12] | Potency [13] | Potency [14] | Potency [15] | Potency [16] | outcome [17] | Potency [19]

Cc1ccccc1[N+](=O)[O-]
inactive: Potency [1] | Potency [2] | outcome [4] | Potency [5] | Potency [6] | Potency [18] | Potency [20] | Potency [10] | Potency [11] | Potency [12] | Potency [14] | Potency [15] | outcome [17] | Potency [19]

C=CC=O
active: viability change, negative = cytotoxic [2] -91.6%
inactive: Potency [1] | Potency [3] | outcome [4] | Potency [5] | Potency [6] | Potency [7] | Potency [8] | Potency [9] | Potency [10] | Potency [11] | Potency [12] | Potency [14] | Potency [15] | Potency [16] | outcome [17]

CCC[N+](=O)[O-]
inactive: Potency [1] | Potency [2] | Potency [3] | outcome [4] | Potency [6] | Potency [18] | Potency [7] | Potency [8] | Potency [11] | Potency [12] | Potency [14] | Potency [15] | Potency [16] | Potency [19]

Cc1ccc(N)cc1C
inactive: Potency [1] | Potency [2] | Potency [3] | outcome [4] | Potency [18] | Potency [8] | Potency [9] | Potency [20] | Potency [10] | Potency [11] | Potency [12] | Potency [14] | Potency [15] | Potency [16] | outcome [17] | Potency [19]

COc1c(C(C)(C)C)cc([N+](=O)[O-])c(C)c1[N+](=O)[O-]
active: Potency [19] 31.6 µM
inactive: Potency [1] | Potency [2] | Potency [3] | outcome [4] | Potency [5] | Potency [18] | Potency [7] | Potency [20] | Potency [10] | Potency [11] | Potency [12] | Potency [13] | Potency [15] | Potency [16] | outcome [17]

O=C(Cl)OCc1ccccc1
inactive: Potency [1] | Potency [2] | Potency [3] | outcome [4] | Potency [5] | Potency [6] | Potency [18] | Potency [7] | Potency [8] | Potency [9] | Potency [20] | Potency [10] | Potency [12] | Potency [13] | Potency [15]

Clc1cc(Cl)c(Cl)c(Cl)c1
inactive: Potency [1] | Potency [2] | Potency [3] | outcome [4] | Potency [5] | Potency [18] | Potency [7] | Potency [8] | Potency [9] | Potency [20] | Potency [10] | Potency [11] | Potency [12] | Potency [13] | Potency [14] | Potency [15] | Potency [16] | outcome [17] | Potency [19]
